PubChem BioAssay (Tox21)
Inconclusive results are not listed. Activity calls are given as the source filed them. Unless noted, the call rests on the fitted dose curve; in most records, active means well fitted curve in the direction sought with a large enough effect in the repeat runs; inconclusive means weak or mixed curves; inactive means no such curve, though single readings can be large; an effect the other way counts as inactive or inconclusive.

Tests used:
[1] = qHTS assay to identify small molecule agonists of the peroxisome proliferator-activated receptor delta (PPARd) signaling pathway - cell viability counter screen (AID 743211); further: nearly all actives have a fitted effect of over 55% in size
Outline: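 Viability was measured as CellTiter-Glo luminescence (30 min, room temperature) in the same wells as the beta-lactamase readout. GeneBLAzer PPARd UAS-bla HEK293H cells received compound after 5 h plating and were incubated 17 h at 37 C.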

[2] = biological target: Peroxisome proliferator-activated receptor delta (Homo sapiens) (UniProt Q03181); test: qHTS assay to identify small molecule agonists of the peroxisome proliferator-activated receptor delta (PPARd) signaling pathway (AID 743212; calls by dose curve)
Outline: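 Steps: seed PPARd-bla HEK293H cells; incubate 5 h, 37 C, 5% CO2; add compounds in DMSO; incubate, 37 C; add LiveBLAzer B/G FRET substrate; hold 2 h at room temperature; measure fluorescence.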

[3] = qHTS assay to identify small molecule antagonists of the peroxisome proliferator-activated receptor delta (PPARd) signaling pathway - cell viability counter screen (AID 743213); further: nearly all actives have a fitted effect of over 50% in size
Outline: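 Viability counter-screen, qHTS format: PPARd-bla HEK293H, L165041 300 nM final, 17 h compound exposure at 37 C, CellTiter-Glo luminescence after 30 min RT.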

[4] = biological target: Peroxisome proliferator-activated receptor delta (Homo sapiens) (UniProt Q03181); test: qHTS assay to identify small molecule antagonists of the peroxisome proliferator-activated receptor delta (PPARd) signaling pathway (AID 743215; active means well fitted inhibition curve with a large enough effect in the signal ratio in the repeat runs, not every such curve was filed as active; the % refers to the signal ratio;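 further: cells stimulated with agonist L165041 at 300 nM final during compound exposure; series mostly up to about 62 µM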)
Outline: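 Cells: HEK293H with a UAS-driven beta-lactamase reporter responsive to PPARd. Compounds were co-added with L165041 (300 nM, final) and incubated 17 h at 37 C before a 2 h room-temperature FRET substrate step and fluorescence reading.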

[5] = biological target: Bile acid receptor (Homo sapiens) (UniProt Q96RI1); test: qHTS assay to identify small molecule agonists of the farnesoid-X-receptor (FXR) signaling pathway (AID 743220; active means well fitted activation curve with a large enough effect in the signal ratio in the repeat runs, not every such curve was filed as active; the % refers to the signal ratio)
Outline: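 FXR-UAS-bla HEK 293T cells carrying a UAS-driven beta-lactamase reporter were plated for 5 h at 37C/5% CO2, then exposed to DMSO-dissolved Tox21 10K compounds for 16 h at 37C. A LiveBLAzer B/G FRET substrate was loaded for 2 h at room temperature before fluorescence reading.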

[6] = qHTS assay to identify small molecule antagonists of the farnesoid-X-receptor (FXR) signaling pathway - cell viability counter screen (AID 743221; active means well fitted cell-killing curve with a large enough effect in the repeat runs, not every such curve was filed as active; further: nearly all actives have a fitted effect of over 50% in size)
Outline: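 Cytotoxicity counter screen run in the FXR-bla reporter wells: HEK 293T cells exposed to compound with 50 uM (final) chenodeoxycholic acid for 16 h, 37 C, then viability measured by CellTiter-Glo luminescence after 30 min, room temperature.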

[7] = biological target: Vitamin D3 receptor (Homo sapiens) (UniProt P11473); test: qHTS assay to identify small molecule agonists of the vitamin D receptor (VDR) signaling pathway (AID 743222; calls by dose curve)
Outline: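 Cells carrying a VDR-driven beta-lactamase reporter are seeded at 2,000 per well and rested 4 h. Compounds in DMSO are added for 16 h at 37C, and FRET substrate fluorescence is measured after 2 h at room temperature.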

[8] = biological target: Vitamin D3 receptor (Homo sapiens) (UniProt P11473); test: qHTS assay to identify small molecule antagonists of the vitamin D receptor (VDR) signaling pathway (AID 743223; active means well fitted inhibition curve with a large enough effect in the signal ratio in the repeat runs, not every such curve was filed as active; the % refers to the signal ratio)
Outline: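 Antagonist mode: compound added to VDR-bla cells alongside agonist 1alpha,25-dihydroxyvitamin D3 (3 nM final), incubation 16 h at 37C. Read-out is LiveBLAzer FRET fluorescence, 2 h at room temperature.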

[9] = qHTS assay to identify small molecule agonists of the vitamin D receptor (VDR) signaling pathway - cell viability counter screen (AID 743224); further: series mostly up to about 63 µM; nearly all actives have a fitted effect of over 50% in size
Outline: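 Cells: VDR-bla, 2,000/well, settled 4 h. Treatment: compounds in DMSO, 16 h, 37C/5% CO2. Readout: CellTiter-Glo luminescence after 30 min RT.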

[10] = qHTS assay to identify small molecule agonists of the endoplasmic reticulum stress response signaling pathway (AID 1159516; active means well fitted activation curve with a large enough effect in the signal ratio in the repeat runs, not every such curve was filed as active; the % refers to the signal ratio)
Outline: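 Cells are seeded at 1,500 per well and incubated overnight. Compounds in DMSO are added for 5 hr at 37 C, then beta-lactamase FRET substrate for 2 hr at room temperature, and fluorescence at 460 and 530 nm is measured.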

[11] = qHTS assay to identify small molecule agonists of the endoplasmic reticulum stress response signaling pathway - cell viability counter screen (AID 1159517; calls by dose curve;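 further: HeLa cells carrying an ER stress response element beta-lactamase reporter; series mostly up to about 61 µM; nearly all actives have a fitted effect of over 50% in size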)
Outline: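 After overnight attachment, ESRE-bla HeLa cells were treated with Tox21 library compounds for 5 hr. CellTiter-Glo luminescence, read 30 min post-addition at room temperature, reported viability.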

[12] = qHTS assay to identify small molecule antagonists of the retinoid-related orphan receptor gamma (ROR-gamma) signaling pathway - cell viability counter screen (AID 1159520); further: nearly all actives have a fitted effect of over 50% in size
Outline: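 Cytotoxicity was read from cellular ATP (CellTiter-Glo luminescence) after 16 hr at 37 C with 1 uM doxycycline induction. The inducer was added 2 hr after compound transfer to Tet-on ROR gamma CHO cells.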

[13] = biological target: Nuclear receptor ROR-gamma (Homo sapiens) (UniProt P51449); test: qHTS assay to identify small molecule antagonists of the retinoid-related orphan receptor gamma (ROR-gamma) signaling pathway (AID 1159521)
Outline: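 Antagonist read-out: drop in luminescence (ONE-Glo) from an RORE-LUC reporter in CHO cells with doxycycline-inducible ROR-gamma; 2 hr compound pretreatment, 1 uM doxycycline, 16 hr incubation at 37 C.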

[14] = qHTS assay to identify small molecule agonists of the AP-1 signaling pathway - cell viability counter screen (AID 1159525; calls by dose curve; further: nearly all actives have a fitted effect of over 55% in size)
Outline: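 Intracellular ATP by Cell Titer Glo luminescence (30 min, RT) in the same ME-180 AP-1-bla wells after the 5 h compound exposure at 37 °C. Normalised to tetra n-octyl ammonium bromide and DMSO controls.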

[15] = biological target: Bile acid receptor (Homo sapiens) (UniProt Q96RI1); test: qHTS assay to identify small molecule antagonists of the farnesoid-X-receptor (FXR) signaling pathway (AID 743217; active means well fitted inhibition curve with a large enough effect in the signal ratio in the repeat runs, not every such curve was filed as active; the % refers to the signal ratio)
Outline: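 Cells carrying a UAS-driven beta-lactamase reporter (GeneBLAzer FXR-UAS-bla HEK 293T) were plated and rested 5 h at 37 °C. Compounds in DMSO were added alongside chenodeoxycholic acid agonist at 50 uM final and left 16 h at 37 °C before FRET substrate readout.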

[16] = qHTS assay to identify small molecule agonists of the farnesoid-X-receptor (FXR) signaling pathway - cell viability counter screen (AID 743218); further: nearly all actives have a fitted effect of over 45% in size
Outline: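 Cells were seeded, left 5 h at 37 C and 5% CO2, then dosed with compound in DMSO for 16 h. After the beta-lactamase FRET read, CellTiter-Glo was added and luminescence measured 30 min later.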

[17] = qHTS assay to identify small molecule antagonists of the vitamin D receptor (VDR) signaling pathway - cell viability counter screen (AID 743225); further: nearly all actives have a fitted effect of over 50% in size
Outline: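 Cytotoxicity counter screen read by CellTiter-Glo luminescence (30 min, room temperature) in the same wells as the VDR-bla antagonist readout. HEK 293T VDR-UAS-bla cells had 16 h at 37C with compound and 3 nM (final) 1-alpha,25-dihydroxyvitamin D3, then 2 h with FRET substrate.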

[18] = qHTS assay to identify small molecule agonists of the AP-1 signaling pathway (AID 1159526; calls by dose curve)
[19] = biological target: Retinoic acid receptor RXR-alpha (Homo sapiens) (UniProt P19793); test: qHTS assay to identify small molecule agonists of the RXR signaling pathway (AID 1159527; calls by dose curve; further: nearly all actives have a fitted effect of over 35% in size)
Outline: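 Agonist-mode beta-lactamase reporter assay: HEK 293T RXR-alpha-UAS-bla cells treated 16 hr at 37 C with compounds, 9-cis retinoic acid as positive control. LiveBLAzer FRET substrate, 405 nm excitation, 460/530 nm emission.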

Measured: Potency

Sequence of Bile acid receptor (Homo sapiens) (Q96RI1 whole entry, looked up): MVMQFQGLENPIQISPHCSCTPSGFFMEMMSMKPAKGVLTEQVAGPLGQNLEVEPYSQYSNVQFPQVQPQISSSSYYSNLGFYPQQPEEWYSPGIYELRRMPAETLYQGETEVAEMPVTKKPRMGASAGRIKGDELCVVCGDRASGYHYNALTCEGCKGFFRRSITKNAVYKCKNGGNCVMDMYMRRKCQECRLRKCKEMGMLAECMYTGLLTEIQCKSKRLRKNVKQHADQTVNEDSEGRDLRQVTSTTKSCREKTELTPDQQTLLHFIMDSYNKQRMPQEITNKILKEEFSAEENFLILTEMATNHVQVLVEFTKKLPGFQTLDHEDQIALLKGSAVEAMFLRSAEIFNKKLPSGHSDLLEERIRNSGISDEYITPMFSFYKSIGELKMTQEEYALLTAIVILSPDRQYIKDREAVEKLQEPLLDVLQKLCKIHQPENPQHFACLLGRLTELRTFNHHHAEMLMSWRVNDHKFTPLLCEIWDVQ
Sequence of Peroxisome proliferator-activated receptor delta (Homo sapiens) (Q03181 whole entry, looked up): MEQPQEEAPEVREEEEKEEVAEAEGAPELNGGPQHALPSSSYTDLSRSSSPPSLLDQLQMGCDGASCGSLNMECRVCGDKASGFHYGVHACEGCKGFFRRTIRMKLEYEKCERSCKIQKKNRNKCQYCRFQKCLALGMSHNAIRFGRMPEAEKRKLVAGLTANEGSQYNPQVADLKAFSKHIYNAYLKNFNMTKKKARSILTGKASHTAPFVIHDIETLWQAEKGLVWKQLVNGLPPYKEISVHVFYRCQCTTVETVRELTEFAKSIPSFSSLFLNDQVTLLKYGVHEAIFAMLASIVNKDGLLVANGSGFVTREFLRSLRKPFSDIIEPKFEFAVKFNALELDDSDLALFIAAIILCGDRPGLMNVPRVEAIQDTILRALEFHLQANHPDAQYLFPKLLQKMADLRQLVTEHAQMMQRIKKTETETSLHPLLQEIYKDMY
Sequence of Vitamin D3 receptor (Homo sapiens) (P11473 whole entry, looked up): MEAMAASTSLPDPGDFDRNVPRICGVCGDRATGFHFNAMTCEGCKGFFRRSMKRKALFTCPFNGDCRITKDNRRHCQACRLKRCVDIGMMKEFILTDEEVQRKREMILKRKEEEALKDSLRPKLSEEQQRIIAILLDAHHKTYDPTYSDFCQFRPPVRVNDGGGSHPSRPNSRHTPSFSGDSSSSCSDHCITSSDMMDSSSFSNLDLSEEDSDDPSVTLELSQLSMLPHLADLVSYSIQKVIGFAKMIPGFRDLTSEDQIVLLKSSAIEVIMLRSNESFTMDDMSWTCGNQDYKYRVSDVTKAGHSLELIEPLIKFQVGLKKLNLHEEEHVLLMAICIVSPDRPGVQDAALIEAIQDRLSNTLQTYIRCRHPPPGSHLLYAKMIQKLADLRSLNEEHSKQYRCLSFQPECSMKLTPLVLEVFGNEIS
Sequence of Retinoic acid receptor RXR-alpha (Homo sapiens) (P19793 whole entry, looked up): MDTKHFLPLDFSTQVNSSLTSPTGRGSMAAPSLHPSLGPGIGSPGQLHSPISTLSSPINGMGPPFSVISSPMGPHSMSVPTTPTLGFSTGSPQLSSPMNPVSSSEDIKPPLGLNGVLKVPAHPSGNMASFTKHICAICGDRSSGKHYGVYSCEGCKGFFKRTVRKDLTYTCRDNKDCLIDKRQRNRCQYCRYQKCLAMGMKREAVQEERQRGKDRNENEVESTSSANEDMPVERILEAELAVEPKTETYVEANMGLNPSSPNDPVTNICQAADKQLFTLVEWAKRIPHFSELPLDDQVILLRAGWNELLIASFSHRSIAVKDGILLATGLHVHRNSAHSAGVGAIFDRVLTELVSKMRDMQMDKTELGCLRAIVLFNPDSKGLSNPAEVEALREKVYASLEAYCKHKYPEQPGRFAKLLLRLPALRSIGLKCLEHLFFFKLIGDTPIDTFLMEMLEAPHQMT

C[C@@H](C1=C(CCN(C)C)Cc2ccccc21)c1ccccn1
not listed: [15] | [16] | [17] | [18] | [19]
inactive: all other assays above

N#Cc1c(F)cccc1F
not listed: [7] | [8] | [19]
inactive: all other assays above

CC1=CCC(C(C)C)C=C1 (centres undefined)
inactive: [1] | [3] | [16] | [6] | [9] | [17] | [10] | [11] | [14] | [18]

CCCC(=O)OCC
not listed: [5] | [9] | [15] | [19]
inactive: all other assays above

CC(C(=O)O)c1ccc(C(=O)c2ccccc2)s1 (centres undefined)
not listed: [3] | [4] | [15] | [19]
inactive: all other assays above

O=c1c2ccccc2nnn1CCl
not listed: [5] | [15] | [19]
inactive: all other assays above

CC(C)c1ccc2c(C(C)C)cc(C(C)C)c(S(=O)(=O)O)c2c1
not listed: [8] | [10] | [17] | [18]
inactive: all other assays above

CCCCOC(O)CC (centres undefined)
not listed: [3] | [10] | [12] | [17] | [19]
inactive: all other assays above

CCCCCCc1ccc(N)cc1
not listed: [2] | [5] | [9] | [16] | [19]
inactive: all other assays above
